USP17 block: inhibitors of human USP17 deubiquitinase. inhibition, % at 50 µM. Ubiquitin carboxyl-terminal hydrolase 17-like protein 5 (Homo sapiens), A8MUK1. purified USP17, Ub-rhodamine cleavage fluorescence, 3 h. 47,000 tested, 6.5% active
USP28 block: inhibitors of human USP28 deubiquitinase; Ubiquitin carboxyl-terminal hydrolase 28 (Homo sapiens), Q96RU2; purified USP28, Ub-rhodamine cleavage fluorescence, 30 min; inhibition, % at 25 µM; 47,000 tested, 3% active; AID 1645857, 2021
USP8 inh: inhibitors of human USP8 deubiquitinase. Ubiquitin carboxyl-terminal hydrolase 8 (Homo sapiens), P40818. purified USP8, Ub-rhodamine cleavage fluorescence, 30 min. inhibition, % at 20 µM. 47,000 tested, 4.2% active
Target sequence (P40818 whole entry, looked up): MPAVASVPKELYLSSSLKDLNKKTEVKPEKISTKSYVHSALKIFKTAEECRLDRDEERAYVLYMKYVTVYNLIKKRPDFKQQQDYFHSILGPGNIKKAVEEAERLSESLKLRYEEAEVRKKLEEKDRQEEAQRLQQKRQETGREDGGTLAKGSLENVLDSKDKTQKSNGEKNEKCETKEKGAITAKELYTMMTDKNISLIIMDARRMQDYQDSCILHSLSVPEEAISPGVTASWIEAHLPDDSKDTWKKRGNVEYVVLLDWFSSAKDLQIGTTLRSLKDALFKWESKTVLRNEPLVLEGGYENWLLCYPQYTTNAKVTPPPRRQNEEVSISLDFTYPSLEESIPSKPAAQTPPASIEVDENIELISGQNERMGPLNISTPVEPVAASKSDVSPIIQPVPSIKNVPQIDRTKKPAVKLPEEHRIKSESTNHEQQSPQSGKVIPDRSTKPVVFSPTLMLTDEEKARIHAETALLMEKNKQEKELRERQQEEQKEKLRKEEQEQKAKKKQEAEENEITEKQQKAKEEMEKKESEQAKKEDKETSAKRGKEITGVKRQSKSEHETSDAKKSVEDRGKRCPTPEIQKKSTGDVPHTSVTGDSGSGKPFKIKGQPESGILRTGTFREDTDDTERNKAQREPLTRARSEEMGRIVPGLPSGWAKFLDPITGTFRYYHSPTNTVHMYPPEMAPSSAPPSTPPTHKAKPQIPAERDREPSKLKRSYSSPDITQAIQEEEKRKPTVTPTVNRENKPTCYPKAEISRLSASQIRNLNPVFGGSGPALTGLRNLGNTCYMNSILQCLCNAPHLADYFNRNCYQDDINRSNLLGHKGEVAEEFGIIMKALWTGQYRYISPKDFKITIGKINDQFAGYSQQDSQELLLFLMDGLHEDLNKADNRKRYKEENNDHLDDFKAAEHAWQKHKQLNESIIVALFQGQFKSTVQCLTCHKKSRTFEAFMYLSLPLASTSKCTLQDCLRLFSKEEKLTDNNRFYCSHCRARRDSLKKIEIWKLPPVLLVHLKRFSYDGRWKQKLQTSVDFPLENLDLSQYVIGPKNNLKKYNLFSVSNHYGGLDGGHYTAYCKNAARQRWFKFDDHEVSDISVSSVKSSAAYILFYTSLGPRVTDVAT
USP30 inh: inhibitors of human USP30 deubiquitinase; 47,000 tested, 5.3% active; inhibition, % at 25 µM; purified USP30, Ub-rhodamine cleavage fluorescence
* marks the source's active call; other numbers are inactive results; x = no result shown. Only some compounds are listed: those with a hit (about 14% of all), similar ones and a draw of the others. Cut-off read from the data, not from the text of the source: active = inhibition above about 30%; inactive = the rest.

SMILES | USP17 block | USP28 block | USP8 inh | USP30 inh
O=C(CCCCCn1c(=O)[nH]c2ccccc2c1=O)NCCc1ccc(Cl)cc1 | 16 | 8 | 48* | 22
COc1ccc(S(=O)(=O)N(C)Cc2cccs2)cc1OC | 11 | 68* | 15 | 27
CC(Oc1ccc(F)cc1)C(=O)Nc1ccc2nsnc2c1 (stereo not given) | 34* | 25 | 83* | -2
Cc1cccc(C(=O)N2CCc3cc(-c4nc(NC(=O)CN5CCc6ccccc6C5)sc4C)ccc32)c1 | 66* | 20 | 79* | 12
COC(=O)c1cc2c(ccn2C)n1CC(=O)N1CCN(c2ccc(F)cc2)CC1 | -3 | -59 | 10 | -176
Cc1cc(NC(=O)Cn2c(=O)n(CC3CCC(C(=O)NCCc4ccccc4)CC3)c(=O)c3ccccc32)n[nH]1 (stereo not given) | 58* | 30 | 37* | 45*
O=C(NCc1cccnc1)C1CCN(S(=O)(=O)c2ccc3c(c2)CCCC3)CC1 | 7 | 11 | 9 | 34*
COc1ccc(C(CNC(=O)c2cc(-c3ccc(C)c(C)c3)on2)N2CCOCC2)cc1 (stereo not given) | 21 | 11 | 9 | 35*
COCCN1CCS(=O)(=O)c2c(Cl)c(F)nc(Oc3ccc(OC)cc3)c21 | 0 | -10 | 5 | -7
CCN1CCc2c(sc(NC(=O)CSc3ccc(Cl)cc3)c2C(N)=O)C1 | 34* | 15 | 0 | 28
O=C1OCC2=C1C(c1ccc3c(c1)OCO3)CC(=O)N2c1cccc(F)c1 (stereo not given) | -3 | -12 | -18 | 0
COc1cc(-n2c(=O)c3ccccc3n(CC(=O)NCC3CCCO3)c2=O)cc(OC)c1OC (stereo not given) | 2 | 3 | 0 | 1
Cn1nc(C(=O)N2CCCCC2)c2c1-c1ccsc1CC2 | 16 | x | -5 | x
Cc1noc(C)c1-c1ccc(S(=O)(=O)Nc2ccccc2)cc1 | 8 | 12 | 29 | 30*
O=C1CC(c2ccccc2)n2nc(NC(=O)c3ccccc3F)nc2N1 (stereo not given) | -1 | -5 | 44* | 0
CCOc1cccc2c1OC(C)(C)[C@H]1CC3(CCN(C(=O)c4cccc5c4OCCO5)CC3)CO[C@H]21 | 1 | -2 | 7 | 0
CNC(=O)[C@@]12CCC3(CCN(C(=O)Cc4cccc(OC)c4)CC3)[C@@H]1CN(C(C)=O)C2 | -8 | -1 | -51 | 3
CC(=O)Nc1ccc(NC(=O)C(C)Nc2ccc(Oc3ccccc3)cc2)cc1 (stereo not given) | 4 | 0 | 61* | -81
O=C(Nc1cnc(N2CCCCCC2)nc1)c1cncc(Br)c1 | -9 | 29 | 0 | -7
CCCCCCCCCC(OC(=O)C(CCCCN(O)C=O)NC(=O)c1nc(-c2ccccc2O)oc1C)C(C)(C)C(=O)NC1CCCCN(O)C1=O (stereo not given) | 2 | 3 | 18 | 0
CN1C(=O)COc2cc(-c3noc(C(=O)NC4CCCCC4)n3)ccc21 | 26 | 12 | 19 | 31*
COc1ccc(CN(C(=O)CCN2C(=O)c3ccccc3S2(=O)=O)c2ccccc2O)cc1 | 4 | 0 | -8 | -7
COc1cccc(-c2nc(-c3cn(Cc4ccc(C)cc4)nn3)no2)c1 | 4 | 8 | 9 | 9
O=C(O)c1cc([N+](=O)[O-])ccc1N1CCC(Cc2ccccc2)CC1 | 0 | 5 | -87 | 31*
Cc1ccc(NC(=O)CC2C(=O)N(Cc3ccccc3)c3nc4ccccc4n32)cc1 (stereo not given) | 32* | 0 | 1 | 2
SMILES | USP17 block | USP28 block | USP8 inh | USP30 inh
CCc1ccccc1NC(=O)c1cc(-c2ccccn2)n[nH]1 | 73* | 13 | 6 | 38*
CC(=O)c1ccc(S(=O)(=O)N(Cc2ccc(C(=O)NC3CC3)cc2)C2CC2)cc1 | 27 | 15 | 16 | 30*
CCCC(=O)Nc1nc2ccc(CCC(=O)Nc3cccc(OC)c3)cc2s1 | 2 | 6 | 0 | 18
O=c1ccc(-c2cc3ccccc3o2)cn1Cc1ccccc1-c1ccccc1 | 48* | 62* | 84* | -86
COc1ccc(OC)c(C(C)Nc2ncnc3ccsc23)c1 (stereo not given) | -10 | -4 | -18 | -12
O=C(c1ccc(F)cc1)N1CCN(Cc2nnnn2-c2cccc(F)c2)CC1 | 0 | 7 | 8 | 23
Cc1ccc(-n2ncc(C(=O)NCc3cccc(Cl)c3)c2C2CCNCC2)cc1Cl | x | 24 | -161 | 44*
CCSc1ncc(/C=C(\C#N)c2ccc(Cl)c(Cl)c2)n1C | 15 | 13 | 12 | -19
Cc1ccc(C)c(Nc2cc(C)nc3nc(-c4ccco4)nn23)c1 | 58* | 14 | 22 | -15
Cc1cc(C)cc(NC(=O)C2CCCN(c3cc(=O)n(C)c(=O)n3C)C2)c1 (stereo not given) | 6 | 0 | 4 | 0
Cc1sc2ncc(C(=O)N3CCN(c4ccccc4)CC3)c(=O)n2c1C | -9 | -14 | -7 | -33
CC(NS(=O)(=O)c1ccccc1F)c1ccc(Cl)s1 (stereo not given) | -10 | -3 | -9 | -5
CC(CNC(=O)Cn1c(=O)c2cccn2c2ccccc21)c1ccccc1 (stereo not given) | 17 | 14 | 27 | 32*
COc1ccc(NC(=O)COc2ccccc2C(=O)Nc2ccc3c(c2)NC(=O)C(C)O3)cc1Cl (stereo not given) | 26 | -3 | 5 | -33
CNc1nc(C2CCN(C)CC2)nc2c1CN(C(=O)COC)CC2 | -7 | -1 | -1 | -13
c1ccc(-c2noc(NC3CCCC3)n2)cc1 | -5 | 4 | -2 | -4
Cc1ccc(-n2nnc(C(=O)NC3CCCCC3)c2N)cc1 | 53* | 0 | 0 | 2
COc1ccc(S(=O)(=O)NCc2nnnn2-c2ccc(C)cc2)cc1C | 9 | 14 | 25 | 19
Cc1ccc(-c2cc(CC3(C(=O)O)CCCN(C(=O)C4CCCC4)C3)on2)cc1 (stereo not given) | 20 | 13 | 18 | 29
COc1ccc(CCN2Cc3cc4ccccc4nc3OC2=O)cc1 | 0 | 5 | 5 | 7
CC1CCCN(c2nc3c(c(=O)[nH]2)CCN(Cc2cnn(C)c2)C3)C1 (stereo not given) | 12 | 12 | 23 | 29
Cc1ccc(-c2ncc(C(=O)Nc3ccc(F)cc3)c(-c3ccncc3)n2)cc1 | -58 | -107 | 48* | -226
Cc1cccc(N2CCN(C(=O)Cn3cc(-c4ccccc4)oc3=O)CC2)c1 | -13 | -14 | 14 | -24
O=C(COC(=O)c1cc(Cl)ccc1O)Nc1ccc2c(c1)OCCO2 | 60* | 14 | 19 | 19
O=C(NCc1ccc(N2CCCC2=O)cc1)c1ccc(-n2cccn2)cc1 | 9 | 17 | 27 | 22
CN1CCN(C(=O)C(=O)Nc2ccc(Cl)cn2)CC1 | 13 | 3 | 19 | 10
Cc1cc(N2CCOCC2)nc2ccc(NC(=O)CCC(=O)Nc3ccc(F)cc3)cc12 | 60* | 12 | 10 | 39*
Cc1noc(-c2cccc(OCC(=O)Nc3cccnc3)c2)n1 | 2 | 5 | -4 | 18

Assay outcomes (PubChem BioAssay)
